Compound activity as filed in PubChem.
The entries come from a sample that favours hits as a whole.
RE007 growth inh – less growth of the S. pombe RE007 Vpr strain; S. pombe RE007 Vpr strain, BacTiter-Glo ATP luminescence, 24 h; 360,000 tested, 0.21% active; Potency, µM (titrated, usually from 92.2 µM), actives largely listed as inhibitors; active = well fitted falling curve with a large enough effect; inconclusive = small, poorly fitted or top-dose-only effect; inactive = no such curve, though single readings can be large or run the other way; also: nearly all actives have a fitted effect of over 50% in size
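Fission yeast RE007 carrying one integrated HIV-1 vpr copy, seeded at OD 0.01 in PMG+AL medium with 23 nL pinned compound. Grown 24 h at 30 degrees; viability read by BacTiter-Glo luminescence after 5 min.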
Shiga toxin inh – inhibitors of Shiga toxin in Vero cells; Vero cells, Shiga toxin protein synthesis inhibition reporter; inhibition, % at 38.7 µM; 290,000 tested, 9.2% active; in the data active = inhibition mostly above about 28%, no sharp cut-off; inactive = mostly below about 43%
LmPK inhibitor – inhibitors of Leishmania mexicana pyruvate kinase; 290,000 tested, 0.37% active; purified LmPK, Kinase-Glo ATP luminescence, 1 h; Q27686; Potency, µM (top dose mostly 57.5 µM), usual class: inhibitors
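Pyruvate kinase activity monitored as ATP production (luciferase luminescence). Conditions: 0.1 nM enzyme, 0.5 mM PEP, 0.1 mM ADP, 1 h, RT; normalized against uninhibited and no-enzyme wells.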
CHX counter – counter-screen for Shiga toxin inhibitors: cycloheximide protein synthesis inhibition. cell reporter, cycloheximide protein synthesis inhibition counterscreen. max response, %. 300,000 tested, 12% active. AID 2314; in the data active = max response mostly above about 13%, no sharp cut-off; inactive = mostly below about 14%; also: read at 38.3 µM for the half of the compounds with a filed dose
FBPA Giardia inh – inhibitors of Giardia lamblia fructose-1,6-bisphosphate aldolase. purified Giardia FBPA. Potency, µM (highest dose often 59.6 µM), usual class: inhibitors. 290,000 tested, 0.71% active. AID 2451; also: nearly all actives have a fitted effect of over 55% in size
Target sequence (A8B2U2 whole entry, looked up): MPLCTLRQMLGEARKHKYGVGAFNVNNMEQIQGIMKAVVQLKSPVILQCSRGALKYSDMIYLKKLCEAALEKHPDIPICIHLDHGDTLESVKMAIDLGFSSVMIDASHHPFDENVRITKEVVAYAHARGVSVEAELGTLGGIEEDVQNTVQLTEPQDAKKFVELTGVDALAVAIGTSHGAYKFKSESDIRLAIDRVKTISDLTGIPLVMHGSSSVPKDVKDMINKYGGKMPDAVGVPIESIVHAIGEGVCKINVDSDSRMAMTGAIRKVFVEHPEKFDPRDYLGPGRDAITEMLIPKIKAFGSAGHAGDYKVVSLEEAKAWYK
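Giardia FBPA (40 nM reagent) was preincubated 10 min at RT with compound (up to 57.5 uM final), then substrate plus GAPDH/TPI/NAD/arsenate coupling system with diaphorase/resazurin was added; resorufin fluorescence (525/598 nm) was read after 20 min.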
TbPYK inhibitor – blocks Trypanosoma brucei pyruvate kinase | Q57TT1 | TbPYK enzyme, Kinase-Glo Plus ATP luminescence, 45 min | Potency, µM (highest dose often 76.8 µM), actives largely listed as inhibitors | 410,000 tested, 0.12% active | AID 624173; also: nearly all actives have a fitted effect of over 50% in size
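Quantitative HTS: titrated library compounds versus trypanosomal pyruvate kinase in TEA buffer (pH 7.2) containing KCl, MgCl2, BSA and Tween-20. Reactions were initiated with ADP, 130 uM final. Kinase-Glo Plus luminescence was read after 45 min at RT.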
Each line names hits and unclear results; the compound was inactive in the other large screens; ! = not confirmed by another sample. Unless noted, calls follow the shape of the dose curve; as a rule, active = well fitted curve in the direction sought with a large enough effect; inconclusive = small, poorly fitted or top-dose-only effect, or another doubt; inactive = no such curve, though single readings can be large; an effect the other way counts as inactive or inconclusive.

CCc1ccc2[nH]c(=O)c(CN(Cc3ccc(F)cc3)C(c3nnnn3CCN3CCOCC3)C(C)C)cc2c1 (configuration not stated)	Shiga toxin inh 28.5, CHX counter 43.4
Cc1ccccc1NC(=O)CSc1ncc2c(n1)-c1ccccc1N(C)S2(=O)=O	none (no result: RE007 growth inh, Shiga toxin inh, LmPK inhibitor, CHX counter, FBPA Giardia inh)
O=C(Nc1cnc2sccn2c1=O)c1ccc(Cl)cc1Cl	Shiga toxin inh 120, CHX counter 38
O=C(CCCOc1ccccc1)Nc1ccc(Cl)cn1	Shiga toxin inh 64, CHX counter 30
CCCCCC1Nc2cc(C(F)(F)F)c(S(N)(=O)=O)cc2S(=O)(=O)N1 (configuration not stated)	none (no result: RE007 growth inh, Shiga toxin inh, LmPK inhibitor, CHX counter, FBPA Giardia inh)
O=C(Nc1cc(Br)ccc1O)c1cc(-c2ccc3c(c2)OCO3)on1	Shiga toxin inh 76.5, CHX counter 14.8
C=CCNC(=S)NNC(=O)COc1ccc2cc(Br)ccc2c1	Shiga toxin inh 101, CHX counter 44
Cn1cccc1/C=C1\C(=O)NC(=O)N(Cc2ccco2)C1=O	none
Oc1c(C(c2ccc(Cl)cc2)N2CCC3(CC2)OCCO3)sc2nc(-c3ccco3)nn12 (configuration not stated)	none (no result: RE007 growth inh, Shiga toxin inh, LmPK inhibitor, CHX counter, FBPA Giardia inh)
COc1cc(OC)c(C(=O)Nc2cccc3ccccc23)cc1OC	CHX counter 21 (no result: Shiga toxin inh)
O=C1C2CC=CCC2C(=O)N1Cc1nnc(-c2ccc(Cl)cc2)o1 (configuration not stated)	Shiga toxin inh 70, CHX counter 26
COc1ccc(/C=N/N2CCOCC2)cc1COc1ccc(F)cc1	CHX counter 35
CC(=O)c1c(C)nc(Nc2nc(C)c3cc(C)ccc3n2)nc1C	Shiga toxin inh 55.5
Cc1cc2nn(-c3ccc(F)cc3)nc2cc1NC(=O)c1cccc2ccccc12	none (no result: RE007 growth inh, Shiga toxin inh, LmPK inhibitor, CHX counter, FBPA Giardia inh)
CCOC(=O)N1CCC(=NNc2ccc(S(N)(=O)=O)cc2[N+](=O)[O-])CC1	none
CCOC(=O)c1c(C)[nH]c(C(=O)N/N=C\c2ccccc2O)c1C	Shiga toxin inh 35, CHX counter 29
O=S(=O)(Nc1nc2c(s1)CCCC2)c1ccc2ccccc2c1	none
COCc1c(C(=O)NC(C)c2ccc(S(N)(=O)=O)cc2)oc2ccccc12 (configuration not stated)	none
Cn1c(CNc2ccc(O)cc2)nc2ccccc21	Shiga toxin inh 75, CHX counter 19, FBPA Giardia inh inconclusive
CCOC(=O)c1c(C)[nH]c(C(=O)CSc2nnc(C3CC3)n2N)c1C	CHX counter 17
Cc1ccc(NC(=O)c2nc(S(C)(=O)=O)ncc2N(Cc2ccco2)Cc2ccco2)cc1	none (no result: RE007 growth inh, Shiga toxin inh, LmPK inhibitor, CHX counter, FBPA Giardia inh)
COc1ccccc1CN1CC(C(=O)NCCc2ccccc2Cl)CCC1=O (configuration not stated)	Shiga toxin inh 59.4, CHX counter 38.1
O=C(OCc1cncs1)c1ccccc1Cl	none
CCC(=O)Nc1cc2nn(-c3ccc(OC)cc3)nc2cc1C	Shiga toxin inh 90.1, CHX counter 51.7
c1ccc(-c2cc3c(nc2-c2ccccc2)CCNC3)cc1	none (no result: RE007 growth inh, Shiga toxin inh, LmPK inhibitor, CHX counter, TbPYK inhibitor)
CC(=O)c1c(C)[nH]c(C(=O)CSc2nc3ccc(C)cc3[nH]2)c1C	FBPA Giardia inh inconclusive
COC(=O)Cc1ccc(NC(=O)c2ccc(NC(=O)c3ccco3)cc2)cc1	none
CN(C(=O)Nc1cnc2ccccc2c1)c1ccccc1	Shiga toxin inh 28, CHX counter 34
COc1ccc(N(CC(=O)NCc2ccccc2OC)S(=O)(=O)c2ccc(C)cc2)cc1Cl	none (no result: FBPA Giardia inh)
COC1C(O)C(O)C(O)C(O)C1O (configuration not stated)	none (no result: Shiga toxin inh, LmPK inhibitor, CHX counter)
O=C1CC(N2CCc3ccccc32)C(=O)N1c1ccccc1 (configuration not stated)	Shiga toxin inh 72.7
COc1cc(C(=O)NC2CC(C)CC(C)(C)C2)cc(OC)c1OC (configuration not stated)	none (no result: Shiga toxin inh, LmPK inhibitor, CHX counter, FBPA Giardia inh)
CCCCNC(=O)CSc1nnc(C)c2c(C)n(-c3ccccc3)nc12	Shiga toxin inh 74.1, CHX counter 38.3 (no result: RE007 growth inh, LmPK inhibitor, FBPA Giardia inh)
COc1ccccc1OCCSc1nc2ccccc2c(=O)[nH]1	Shiga toxin inh 48, CHX counter 14
Cc1cc(Nc2cccc(C(=O)O)c2)n2ncnc2n1	Shiga toxin inh 19.3, CHX counter 13.5
Cc1ccc(S(=O)(=O)N(C)C)cc1NC(=O)c1cc(=O)c2ccccc2o1	none
NC(=O)c1nsc(C(=O)N(CC(=O)NC2CCCCC2)c2ccc(Cl)cc2)c1N	none
CC(NC(=O)c1ccc(OC2CCN(S(=O)(=O)N(C)C)CC2)cc1)C1CC1 (configuration not stated)	CHX counter 20
O=C(NNc1nc2ccccc2s1)c1ccccc1F	Shiga toxin inh 59, CHX counter 29
COc1ccccc1N1CC(C(=O)OC(C)C(=O)Nc2ccc(F)cc2)CC1=O (configuration not stated)	none (no result: Shiga toxin inh, LmPK inhibitor, CHX counter, FBPA Giardia inh)
Nc1cccc(C(=O)N/N=C/c2ccsc2)c1	Shiga toxin inh 54, CHX counter 33
O=C(CCCCn1c(=O)c2ccccc2n(Cc2ccccc2Cl)c1=O)NCc1ccc2c(c1)OCO2	none (no result: RE007 growth inh, Shiga toxin inh, LmPK inhibitor, CHX counter, FBPA Giardia inh)
Cc1c(C(=O)NCc2cccc(Cl)c2)sc2ncnc(N(C)C3CCCCC3)c12	none (no result: RE007 growth inh, Shiga toxin inh, LmPK inhibitor, CHX counter, FBPA Giardia inh)
COc1ccccc1-c1nnc(-c2ccc(C)cc2)o1	none (no result: Shiga toxin inh, LmPK inhibitor, CHX counter, FBPA Giardia inh)
CCOc1ccc(C(=O)c2cccs2)cc1	RE007 growth inh inconclusive, CHX counter 27
COc1ccccc1CNC(=O)C1CCC(CNS(=O)(=O)c2ccc3c(c2)CCCC(=O)N3)CC1 (configuration not stated)	none (no result: RE007 growth inh, Shiga toxin inh, LmPK inhibitor, CHX counter, FBPA Giardia inh)
O=C(NNC(=O)C1C2CCCCC21)c1coc(=O)c(Br)c1 (configuration not stated)	Shiga toxin inh 57, CHX counter 51
CCOC(=O)N1CCN(C(=O)c2[nH]c(C(F)(F)F)nc2-c2ccccc2)CC1	none (no result: Shiga toxin inh, LmPK inhibitor, CHX counter, FBPA Giardia inh)
CCc1csc(CCNC(=O)C2CCC(=O)N(Cc3cccc(C(F)(F)F)c3)C2)n1 (configuration not stated)	none (no result: FBPA Giardia inh)
CC(C)CC(=O)Nc1ccc2ccccc2c1	Shiga toxin inh 92!
COC(=O)c1ccc(NC2=C(Cl)C(=O)OC2OC(=O)c2ccccc2)cc1 (configuration not stated)	CHX counter 41.7
CCN(CC)CCNC(=O)c1ccc(Cn2c(SCc3ccccc3)nc3cccnc32)cc1	none (no result: RE007 growth inh, Shiga toxin inh, LmPK inhibitor, CHX counter, FBPA Giardia inh)
Oc1ccc(Br)cc1CNc1nccs1	none
COc1ccccc1C(=O)NNC(=O)c1ccccc1F	Shiga toxin inh 57.8, CHX counter 47.2
CC(C)(C)c1nnc(NC(=O)Cc2ccccc2[N+](=O)[O-])s1	none
O=C(Nc1cccs1)Nc1ccccc1Br	RE007 growth inh inconclusive, Shiga toxin inh 47, CHX counter 30
O=C(c1ccco1)N1CCN(c2c([N+](=O)[O-])nn(-c3cccc(Cl)c3)[n+]2[O-])CC1	CHX counter 14
COc1ccccc1-c1nnc(Sc2nc([N+](=O)[O-])nn2C)o1	none
O=C(O)c1cc(-c2ccc3ccccc3n2)nc2ccccc12	FBPA Giardia inh inconclusive
CC(C)(C)c1csc(NC(=O)c2cccnc2)n1	CHX counter 13
